Substitutions are numbered along the chain they refer to.

The results in this text go back to article PMC9838217, “Structure of SALL4 zinc finger domain reveals link between AT-rich DNA binding and Okihiro syndrome”.

Common to all, as to test: HT-SELEX; high values mean tight binding
What all share (conditions): protein: recombinant; vector His6-GST; dsDNA, one strand shown

One assay has as its target T1, SALL4 ZFC4 WT (HT-SELEX) (Mus musculus, UniProt Q8BX22 870-940).
T1 sequence: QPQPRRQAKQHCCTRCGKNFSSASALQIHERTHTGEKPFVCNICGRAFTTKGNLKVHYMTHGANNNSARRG
The essentials:
(§1)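 Up to 6 cycles of selection were run in triplicate. In each, purified recombinant mouse SALL4 zinc finger cluster 4 (residues 870–940, 1 µg) was incubated with library DNA (1.5 µg first cycle, 200 ng later) in 100 µl of 10 mM Tris–HCl pH 7.5, 50 mM NaCl, poly(dI-dC), DTT for 10 min at room temperature, then complexes were captured on Ni2+ beads, washed and PCR-amplified; final pools were MiSeq-sequenced and scanned for 6-mers. Binding signal is each canonical k-mer's read fraction as fold change versus the initial random library.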

The target in assay [1] is T2, SALL4 ZFC4 R900W (HT-SELEX) (Mus musculus, UniProt Q8BX22 870-940, R900W).
T2 sequence: T1 sequence with R31W
The essentials: as §1

Assay [2] has as its target T3, SALL4 ZFC4 G921D (HT-SELEX) (Mus musculus, UniProt Q8BX22 870-940, G921D).
T3 sequence: T1 sequence with G52D
The essentials: as §1

Consider ACCCAC, for which the binding signal amounted to 0.443 ± 0.0307 fold-change vs cycle 0 with SALL4 ZFC4 WT (HT-SELEX), 0.506 ± 0.0282 fold-change vs cycle 0 in assay [1] and 0.606 ± 0.0557 fold-change vs cycle 0 in assay [2].

In the case of AGATAG, the binding signal was determined as 1.35 ± 0.0403 fold-change vs cycle 0 in the assay with SALL4 ZFC4 WT (HT-SELEX), 1.5 ± 0.0704 fold-change vs cycle 0 in assay [1] and 1.43 ± 0.117 fold-change vs cycle 0 in assay [2].

AAAGCA: the binding signal with SALL4 ZFC4 WT (HT-SELEX) was 1.06 ± 0.0392 fold-change vs cycle 0; in assay [1], 1.13 ± 0.0246 fold-change vs cycle 0; in assay [2], 1.14 ± 0.0213 fold-change vs cycle 0.

On to ACATAT, for which the binding signal is 2.28 ± 0.213 fold-change vs cycle 0 in the assay with SALL4 ZFC4 WT (HT-SELEX), 1.97 ± 0.122 fold-change vs cycle 0 in assay [1] and 1.75 ± 0.16 fold-change vs cycle 0 in assay [2].

Regarding AACGAG, the binding signal in the assay with SALL4 ZFC4 WT (HT-SELEX) amounted to 0.782 ± 0.0393 fold-change vs cycle 0; in assay [1], 0.894 ± 0.0693 fold-change vs cycle 0; in assay [2], 0.934 ± 0.0683 fold-change vs cycle 0.

Consider GGTAAC, for which the values for the binding signal (with SALL4 ZFC4 WT (HT-SELEX); in assay [1]; in assay [2]) were 0.927 ± 0.0412 fold-change vs cycle 0, 1.08 ± 0.0236 fold-change vs cycle 0 and 1.06 ± 0.0314 fold-change vs cycle 0, respectively.

On to ACCAAA, for which the values for the binding signal (in the assay with SALL4 ZFC4 WT (HT-SELEX); in assay [1]; in assay [2]) were 1.09 ± 0.0301 fold-change vs cycle 0, 1.17 ± 0.0218 fold-change vs cycle 0 and 1.18 ± 0.044 fold-change vs cycle 0, respectively.

For the sequence CTGCAG, the values for the binding signal (with SALL4 ZFC4 WT (HT-SELEX); in assay [1]; in assay [2]) were 0.318 ± 0.0345 fold-change vs cycle 0, 0.373 ± 0.0324 fold-change vs cycle 0 and 0.467 ± 0.0711 fold-change vs cycle 0, respectively.

In the case of AAGGGA, the binding signal worked out at 0.928 ± 0.0784 fold-change vs cycle 0 with SALL4 ZFC4 WT (HT-SELEX), 1.09 ± 0.0682 fold-change vs cycle 0 in assay [1] and 1.03 ± 0.0363 fold-change vs cycle 0 in assay [2].

Regarding AATAGT, the binding signal is 1.96 ± 0.0795 fold-change vs cycle 0 with SALL4 ZFC4 WT (HT-SELEX), 1.94 ± 0.0794 fold-change vs cycle 0 in assay [1] and 1.77 ± 0.136 fold-change vs cycle 0 in assay [2].

For ATCAGA, the binding signal with SALL4 ZFC4 WT (HT-SELEX) amounted to 1.37 ± 0.0717 fold-change vs cycle 0; in assay [1] it was 1.43 ± 0.0639 fold-change vs cycle 0; in assay [2], 1.38 ± 0.109 fold-change vs cycle 0.

Take GGGGTA: the binding signal with SALL4 ZFC4 WT (HT-SELEX) turned out to be 0.484 ± 0.0383 fold-change vs cycle 0; in assay [1], 0.541 ± 0.0115 fold-change vs cycle 0; in assay [2] it was 0.611 ± 0.0687 fold-change vs cycle 0.

With ACTTGG, the binding signal with SALL4 ZFC4 WT (HT-SELEX) turned out to be 0.787 ± 0.0269 fold-change vs cycle 0; in assay [1], 0.907 ± 0.0234 fold-change vs cycle 0; in assay [2], 0.936 ± 0.0313 fold-change vs cycle 0.

Consider CGATAC, for which the binding signal in the assay with SALL4 ZFC4 WT (HT-SELEX) was determined as 0.695 ± 0.052 fold-change vs cycle 0; in assay [1], 0.793 ± 0.033 fold-change vs cycle 0; in assay [2], 0.902 ± 0.0425 fold-change vs cycle 0.

As to ACTCTG, the binding signal amounted to 0.817 ± 0.0779 fold-change vs cycle 0 with SALL4 ZFC4 WT (HT-SELEX), 0.914 ± 0.0491 fold-change vs cycle 0 in assay [1] and 0.937 ± 0.0411 fold-change vs cycle 0 in assay [2].

For GCATCA, the binding signal with SALL4 ZFC4 WT (HT-SELEX) is 0.645 ± 0.017 fold-change vs cycle 0; in assay [1] it was 0.724 ± 0.00868 fold-change vs cycle 0; in assay [2] it was 0.83 ± 0.0436 fold-change vs cycle 0.

Take ACCACC: the binding signal was determined as 0.457 ± 0.039 fold-change vs cycle 0 in the assay with SALL4 ZFC4 WT (HT-SELEX), 0.514 ± 0.0309 fold-change vs cycle 0 in assay [1] and 0.616 ± 0.0424 fold-change vs cycle 0 in assay [2].

Consider GGGGGA, for which the binding signal in the assay with SALL4 ZFC4 WT (HT-SELEX) is 0.31 ± 0.0219 fold-change vs cycle 0; in assay [1], 0.349 ± 0.0327 fold-change vs cycle 0; in assay [2] it was 0.439 ± 0.0654 fold-change vs cycle 0.

Consider GAGACA, for which the values for the binding signal (in the assay with SALL4 ZFC4 WT (HT-SELEX); in assay [1]; in assay [2]) were 0.735 ± 0.0463 fold-change vs cycle 0, 0.867 ± 0.0277 fold-change vs cycle 0 and 0.933 ± 0.0384 fold-change vs cycle 0, respectively.

For CCCTAG, the binding signal with SALL4 ZFC4 WT (HT-SELEX) was determined as 0.516 ± 0.0342 fold-change vs cycle 0; in assay [1] it was 0.601 ± 0.0265 fold-change vs cycle 0; in assay [2], 0.667 ± 0.029 fold-change vs cycle 0.

Turning to GCTATA, the figures for the binding signal (with SALL4 ZFC4 WT (HT-SELEX); in assay [1]; in assay [2]) were 1.13 ± 0.0575 fold-change vs cycle 0, 1.11 ± 0.0825 fold-change vs cycle 0 and 1.15 ± 0.0714 fold-change vs cycle 0, respectively.

With CACTCA, the values for the binding signal (with SALL4 ZFC4 WT (HT-SELEX); in assay [1]; in assay [2]) were 0.83 ± 0.0249 fold-change vs cycle 0, 0.928 ± 0.0236 fold-change vs cycle 0 and 0.995 ± 0.0233 fold-change vs cycle 0, respectively.

Regarding ACCACT, the binding signal with SALL4 ZFC4 WT (HT-SELEX) amounted to 0.783 ± 0.0402 fold-change vs cycle 0; in assay [1] it was 0.885 ± 0.0293 fold-change vs cycle 0; in assay [2] it was 0.93 ± 0.0313 fold-change vs cycle 0.

Regarding AAGGAG, the binding signal turned out to be 1 ± 0.0181 fold-change vs cycle 0 with SALL4 ZFC4 WT (HT-SELEX), 1.14 ± 0.0427 fold-change vs cycle 0 in assay [1] and 1.13 ± 0.0474 fold-change vs cycle 0 in assay [2].

As for CTTTAA, the binding signal with SALL4 ZFC4 WT (HT-SELEX) stood at 1.84 ± 0.0654 fold-change vs cycle 0; in assay [1], 1.95 ± 0.0889 fold-change vs cycle 0; in assay [2], 1.69 ± 0.149 fold-change vs cycle 0.

With AGTGGA, the binding signal in the assay with SALL4 ZFC4 WT (HT-SELEX) was determined as 0.862 ± 0.03 fold-change vs cycle 0; in assay [1], 0.954 ± 0.0352 fold-change vs cycle 0; in assay [2], 0.964 ± 0.0435 fold-change vs cycle 0.

On to TAGAGA, for which the binding signal with SALL4 ZFC4 WT (HT-SELEX) is 1.42 ± 0.0253 fold-change vs cycle 0; in assay [1] it was 1.54 ± 0.113 fold-change vs cycle 0; in assay [2], 1.48 ± 0.0729 fold-change vs cycle 0.

As to ATTGTC, the binding signal with SALL4 ZFC4 WT (HT-SELEX) was found to be 1.14 ± 0.0493 fold-change vs cycle 0; in assay [1] it was 1.21 ± 0.0499 fold-change vs cycle 0; in assay [2], 1.24 ± 0.0435 fold-change vs cycle 0.

For the sequence CGTAAG, the figures for the binding signal (in the assay with SALL4 ZFC4 WT (HT-SELEX); in assay [1]; in assay [2]) were 0.774 ± 0.0532 fold-change vs cycle 0, 0.862 ± 0.0372 fold-change vs cycle 0 and 0.905 ± 0.0422 fold-change vs cycle 0, respectively.

In the case of AAGAAT, the binding signal in the assay with SALL4 ZFC4 WT (HT-SELEX) amounted to 2.15 ± 0.0737 fold-change vs cycle 0; in assay [1] it was 2.2 ± 0.103 fold-change vs cycle 0; in assay [2], 1.91 ± 0.167 fold-change vs cycle 0.

Consider CAACGG, for which the binding signal worked out at 0.353 ± 0.0289 fold-change vs cycle 0 with SALL4 ZFC4 WT (HT-SELEX), 0.419 ± 0.0235 fold-change vs cycle 0 in assay [1] and 0.526 ± 0.0596 fold-change vs cycle 0 in assay [2].

Turning to GATACA, the results for the binding signal (in the assay with SALL4 ZFC4 WT (HT-SELEX); in assay [1]; in assay [2]) were 1.33 ± 0.0706 fold-change vs cycle 0, 1.39 ± 0.0615 fold-change vs cycle 0 and 1.37 ± 0.0715 fold-change vs cycle 0, respectively.

With ACCTAC, the binding signal with SALL4 ZFC4 WT (HT-SELEX) is 0.796 ± 0.0505 fold-change vs cycle 0; in assay [1], 0.908 ± 0.0415 fold-change vs cycle 0; in assay [2], 0.957 ± 0.0179 fold-change vs cycle 0.

On to CCCTCA, for which the figures for the binding signal (with SALL4 ZFC4 WT (HT-SELEX); in assay [1]; in assay [2]) were 0.502 ± 0.0184 fold-change vs cycle 0, 0.579 ± 0.0163 fold-change vs cycle 0 and 0.665 ± 0.0275 fold-change vs cycle 0, respectively.

For the sequence CCAAGG, the binding signal with SALL4 ZFC4 WT (HT-SELEX) is 0.457 ± 0.0202 fold-change vs cycle 0; in assay [1], 0.535 ± 0.0059 fold-change vs cycle 0; in assay [2] it was 0.642 ± 0.0371 fold-change vs cycle 0.

Regarding AGGACA, the binding signal with SALL4 ZFC4 WT (HT-SELEX) was 0.769 ± 0.0198 fold-change vs cycle 0; in assay [1], 0.906 ± 0.0391 fold-change vs cycle 0; in assay [2], 0.947 ± 0.0205 fold-change vs cycle 0.
